This passage reports binding signal results from publication PMC10812921, “Transcriptional Coactivator BOB1 (OBF1, OCA-B) Modulates the Specificity of DNA Recognition by the POU-Domain Factors OCT1 and OCT2 in a Monomeric Configuration”.

For one test, the target named is POU1 (OCT1 POU domain) (human, UniProt P14859 260-458). Briefly: EMSA-SELEX-seq; no BOB1; 20 mM Tris-HCl pH 7.6, 140 mM NaCl, 10% glycerol, 0.5 mM EDTA, 0.05% Triton X-100, 0.1 mg/mL BSA, 0.1 mg/mL poly(dI-dC), 5 mM DTT, room temperature, 20 min; high values mean tight binding. To be noted: protein: recombinant; dsDNA, one strand shown. An outline of the steps: (§1)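 Binding preference is reported as the percentage of sequenced 8-mers that match a motif pattern. Tagged POU-domain proteins were made in E. coli BL21, purified under denaturing conditions and renatured. A 30 ng portion was combined with 300 ng of a PCR-amplified double-stranded random 35-nt library, with or without 28 ng coactivator protein, in 20 μL Tris–HCl pH 7.6 binding buffer for 20 min at RT. Complex bands were excised from native 6% PAGE, eluted and PCR-amplified over four rounds before Illumina sequencing.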
POU1 (OCT1 POU domain), sequence (P14859 260-458): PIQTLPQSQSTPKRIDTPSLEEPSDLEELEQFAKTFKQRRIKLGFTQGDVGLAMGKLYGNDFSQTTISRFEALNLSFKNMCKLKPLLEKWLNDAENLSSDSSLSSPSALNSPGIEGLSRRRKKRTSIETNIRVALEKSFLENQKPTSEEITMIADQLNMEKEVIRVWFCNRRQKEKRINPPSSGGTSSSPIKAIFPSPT
In general terms: A gel shift assay detects complexes by their altered migration in electrophoresis.

The next test concerns the target T1, POU2 (OCT2 POU domain) (human, UniProt P09086 175-386).
T1 sequence: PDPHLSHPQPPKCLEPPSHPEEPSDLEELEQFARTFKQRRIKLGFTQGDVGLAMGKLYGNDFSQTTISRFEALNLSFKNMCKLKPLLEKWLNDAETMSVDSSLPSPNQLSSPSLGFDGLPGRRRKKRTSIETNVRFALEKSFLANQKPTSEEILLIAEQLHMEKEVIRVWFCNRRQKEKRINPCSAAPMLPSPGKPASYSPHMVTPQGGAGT
Described as above. As to conditions: protein: recombinant; dsDNA, one strand shown. An outline of the steps: as §1

The target in test [1] is POU1 (OCT1 POU domain);BOB1 (OBF1, OCA-B) (human;human, UniProt P14859;Q16633 260-458;1-256, |). Briefly: EMSA-SELEX-seq; with BOB1 (ternary complex band); 20 mM Tris-HCl pH 7.6, 140 mM NaCl, 10% glycerol, 0.5 mM EDTA, 0.05% Triton X-100, 0.1 mg/mL BSA, 0.1 mg/mL poly(dI-dC), 5 mM DTT, room temperature, 20 min; high values mean tight binding. To be noted: protein: recombinant;recombinant; copies: 1;1; dsDNA, one strand shown. An outline of the steps:
as §1

For test [2], the target named is T2, POU2 (OCT2 POU domain);BOB1 (OBF1, OCA-B) (human;human, UniProt P09086;Q16633 175-386;1-256, |).
T2 sequence 1: T1 sequence
T2 sequence 2: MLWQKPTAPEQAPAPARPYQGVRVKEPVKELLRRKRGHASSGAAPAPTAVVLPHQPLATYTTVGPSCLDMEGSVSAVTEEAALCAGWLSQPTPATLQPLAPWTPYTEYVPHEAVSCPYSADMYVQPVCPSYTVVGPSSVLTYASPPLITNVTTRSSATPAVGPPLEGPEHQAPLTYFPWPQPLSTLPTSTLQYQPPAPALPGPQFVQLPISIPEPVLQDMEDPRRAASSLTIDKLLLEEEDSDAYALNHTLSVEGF
Described as above. To be noted: protein: recombinant;recombinant; copies: 1;1; dsDNA, one strand shown. An outline of the steps:
as §1

With AGTGAAAT, the binding signal in the test with POU1 (OCT1 POU domain) was 0.138 % of ANNNNAAN 8-mers; with POU2 (OCT2 POU domain), 0.124 % of ANNNNAAN 8-mers; in test [1] it was 0.196 % of ANNNNAAN 8-mers; in test [2], 0.121 % of ANNNNAAN 8-mers.
For ATGTTAAC, in that order: 0.0645 % of ANNNNAAN 8-mers, 0.0938 % of ANNNNAAN 8-mers, 0.0578 % of ANNNNAAN 8-mers and 0.0586 % of ANNNNAAN 8-mers.
In the same order, the values of AGATCAAA are 0.0393 % of ANNNNAAN 8-mers, 0.0483 % of ANNNNAAN 8-mers, 0.0414 % of ANNNNAAN 8-mers and 0.0355 % of ANNNNAAN 8-mers.
Take ACGATAAT: the binding signal with POU1 (OCT1 POU domain) was 0.0896 % of ANNNNAAN 8-mers; in the test with POU2 (OCT2 POU domain) it was 0.123 % of ANNNNAAN 8-mers; in test [1] it was 0.0535 % of ANNNNAAN 8-mers; in test [2], 0.085 % of ANNNNAAN 8-mers.
For AGTCTAAC, in that order: 0.021 % of ANNNNAAN 8-mers, 0.0207 % of ANNNNAAN 8-mers, 0.0199 % of ANNNNAAN 8-mers and 0.0231 % of ANNNNAAN 8-mers.
In the same order, the values of ATGAAAAG are 0.135 % of ANNNNAAN 8-mers, 0.106 % of ANNNNAAN 8-mers, 0.175 % of ANNNNAAN 8-mers and 0.0867 % of ANNNNAAN 8-mers.
As for ACACTAAC, the binding signal with POU1 (OCT1 POU domain) was 0.0137 % of ANNNNAAN 8-mers; with POU2 (OCT2 POU domain), 0.0132 % of ANNNNAAN 8-mers; in test [1] it was 0.0117 % of ANNNNAAN 8-mers; in test [2] it was 0.014 % of ANNNNAAN 8-mers.
Turning to ACGCAAAC, the binding signal with POU1 (OCT1 POU domain) is 0.0614 % of ANNNNAAN 8-mers; with POU2 (OCT2 POU domain), 0.0437 % of ANNNNAAN 8-mers; in test [1], 0.103 % of ANNNNAAN 8-mers; in test [2], 0.0512 % of ANNNNAAN 8-mers.
For AGTATAAT, the binding signal is 0.192 % of ANNNNAAN 8-mers in the test with POU1 (OCT1 POU domain), 0.289 % of ANNNNAAN 8-mers with POU2 (OCT2 POU domain), 0.0866 % of ANNNNAAN 8-mers in test [1] and 0.121 % of ANNNNAAN 8-mers in test [2].
For AATCAAAG, in that order: 0.0854 % of ANNNNAAN 8-mers, 0.0857 % of ANNNNAAN 8-mers, 0.122 % of ANNNNAAN 8-mers and 0.0916 % of ANNNNAAN 8-mers.
As to AAAACAAT, the binding signal is 0.0736 % of ANNNNAAN 8-mers in the test with POU1 (OCT1 POU domain), 0.0604 % of ANNNNAAN 8-mers with POU2 (OCT2 POU domain), 0.0913 % of ANNNNAAN 8-mers in test [1] and 0.0735 % of ANNNNAAN 8-mers in test [2].
Regarding ATAGCAAA, the binding signal with POU1 (OCT1 POU domain) was 0.0744 % of ANNNNAAN 8-mers; with POU2 (OCT2 POU domain), 0.0552 % of ANNNNAAN 8-mers; in test [1], 0.078 % of ANNNNAAN 8-mers; in test [2] it was 0.0454 % of ANNNNAAN 8-mers.
ATCCGAAT: the binding signal in the test with POU1 (OCT1 POU domain) is 0.0542 % of ANNNNAAN 8-mers; with POU2 (OCT2 POU domain), 0.0748 % of ANNNNAAN 8-mers; in test [1], 0.0496 % of ANNNNAAN 8-mers; in test [2] it was 0.066 % of ANNNNAAN 8-mers.
In the same order, the values of ATGGCAAG are 0.0355 % of ANNNNAAN 8-mers, 0.0414 % of ANNNNAAN 8-mers, 0.0351 % of ANNNNAAN 8-mers and 0.0371 % of ANNNNAAN 8-mers.
In the same order, the values of AGGAAAAG are 0.1 % of ANNNNAAN 8-mers, 0.08 % of ANNNNAAN 8-mers, 0.133 % of ANNNNAAN 8-mers and 0.0702 % of ANNNNAAN 8-mers.
In the same order, the values of ACACAAAC are 0.0236 % of ANNNNAAN 8-mers, 0.019 % of ANNNNAAN 8-mers, 0.0398 % of ANNNNAAN 8-mers and 0.0297 % of ANNNNAAN 8-mers.
Consider ACCGCAAA, for which the binding signal with POU1 (OCT1 POU domain) was 0.0179 % of ANNNNAAN 8-mers; in the test with POU2 (OCT2 POU domain), 0.0167 % of ANNNNAAN 8-mers; in test [1], 0.018 % of ANNNNAAN 8-mers; in test [2], 0.0124 % of ANNNNAAN 8-mers.
Consider AGTACAAA, for which the binding signal is 0.0336 % of ANNNNAAN 8-mers in the test with POU1 (OCT1 POU domain), 0.0328 % of ANNNNAAN 8-mers with POU2 (OCT2 POU domain), 0.0375 % of ANNNNAAN 8-mers in test [1] and 0.0446 % of ANNNNAAN 8-mers in test [2].
In the same order, the values of ATATAAAG are 0.0725 % of ANNNNAAN 8-mers, 0.088 % of ANNNNAAN 8-mers, 0.0597 % of ANNNNAAN 8-mers and 0.0603 % of ANNNNAAN 8-mers.
As for AACAGAAA, the binding signal in the test with POU1 (OCT1 POU domain) is 0.042 % of ANNNNAAN 8-mers; with POU2 (OCT2 POU domain) it was 0.0409 % of ANNNNAAN 8-mers; in test [1], 0.0355 % of ANNNNAAN 8-mers; in test [2], 0.033 % of ANNNNAAN 8-mers.
Regarding ACAAGAAT, the binding signal was 0.0454 % of ANNNNAAN 8-mers with POU1 (OCT1 POU domain), 0.0518 % of ANNNNAAN 8-mers in the test with POU2 (OCT2 POU domain), 0.0437 % of ANNNNAAN 8-mers in test [1] and 0.0512 % of ANNNNAAN 8-mers in test [2].
As to ACGGGAAT, the binding signal in the test with POU1 (OCT1 POU domain) was 0.0641 % of ANNNNAAN 8-mers; with POU2 (OCT2 POU domain), 0.0725 % of ANNNNAAN 8-mers; in test [1], 0.0574 % of ANNNNAAN 8-mers; in test [2] it was 0.0759 % of ANNNNAAN 8-mers.
For ATGCCAAC, in that order: 0.0225 % of ANNNNAAN 8-mers, 0.0293 % of ANNNNAAN 8-mers, 0.025 % of ANNNNAAN 8-mers and 0.0124 % of ANNNNAAN 8-mers.
In the same order, the values of ATGGCAAT are 0.0545 % of ANNNNAAN 8-mers, 0.0719 % of ANNNNAAN 8-mers, 0.0484 % of ANNNNAAN 8-mers and 0.0578 % of ANNNNAAN 8-mers.
In the same order, the values of ATGGCAAC are 0.0263 % of ANNNNAAN 8-mers, 0.0219 % of ANNNNAAN 8-mers, 0.0297 % of ANNNNAAN 8-mers and 0.0264 % of ANNNNAAN 8-mers.
For the sequence AATTCAAA, the binding signal is 0.373 % of ANNNNAAN 8-mers with POU1 (OCT1 POU domain), 0.292 % of ANNNNAAN 8-mers in the test with POU2 (OCT2 POU domain), 0.438 % of ANNNNAAN 8-mers in test [1] and 0.4 % of ANNNNAAN 8-mers in test [2].
On to AAGTGAAA, for which the binding signal with POU1 (OCT1 POU domain) was 0.0721 % of ANNNNAAN 8-mers; in the test with POU2 (OCT2 POU domain), 0.0587 % of ANNNNAAN 8-mers; in test [1], 0.0788 % of ANNNNAAN 8-mers; in test [2], 0.0627 % of ANNNNAAN 8-mers.
Regarding ATCGAAAC, the binding signal was 0.0275 % of ANNNNAAN 8-mers with POU1 (OCT1 POU domain), 0.0236 % of ANNNNAAN 8-mers with POU2 (OCT2 POU domain), 0.0316 % of ANNNNAAN 8-mers in test [1] and 0.0215 % of ANNNNAAN 8-mers in test [2].
For ATAAAAAT, in that order: 0.131 % of ANNNNAAN 8-mers, 0.125 % of ANNNNAAN 8-mers, 0.114 % of ANNNNAAN 8-mers and 0.09 % of ANNNNAAN 8-mers.
As for AGACTAAC, the binding signal with POU1 (OCT1 POU domain) is 0.0153 % of ANNNNAAN 8-mers; with POU2 (OCT2 POU domain), 0.0207 % of ANNNNAAN 8-mers; in test [1] it was 0.0156 % of ANNNNAAN 8-mers; in test [2], 0.0198 % of ANNNNAAN 8-mers.
